Reference: PubChem BioAssay (Tox21)
Results filed as inconclusive are left out. Entries that show only a call come without a potency. Active and inactive are the calls of the source. Unless noted, calls follow the shape of the dose curve; as a rule, active = well fitted curve in the direction sought with a large enough effect in the repeat runs; inconclusive = weak or mixed curves; inactive = no such curve, though single readings can be large; an effect the other way counts as inactive or inconclusive.

What was measured:
[1] = qHTS assay for small molecule agonists of the p53 signaling pathway (AID 651631; calls by dose curve; also: nearly all actives have a fitted effect of over 15% in size)
Outline: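 Stably transfected HCT-116 cells (beta-lactamase behind p53 response elements) get compounds after a 5 h settling period; 16 h later at 37 °C, FRET substrate is loaded and fluorescence read after 2 h.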

[2] = qHTS assay for small molecules that induce genotoxicity in human embryonic kidney cells expressing luciferase-tagged ATAD5 (AID 651632); also: nearly all actives have a fitted effect of over 15% in size; also: potency is read from the fitted curve at half-maximal effect
Outline: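 ATAD5-luc HEK293T, 2,000 cells/well; cpd or DMSO pin-transferred; 16 hr, 37C/5% CO2; Amplite 30 min RT; luminescence.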

[3] = qHTS assay for small molecule agonists of the p53 signaling pathway - cell viability (AID 651633; calls by dose curve;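 also: p53RE-bla HCT reporter cells with a stable beta-lactamase p53 reporter; series mostly up to about 83 µM; nearly all actives have a fitted effect of over 30% in size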)
Outline: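 p53RE-bla cells, seeded at 4,000 per well and rested 5 h at 37 C/5% CO2, received compounds in DMSO for 16 h at 37 C. CellTiter-Glo was then added, and luminescence was read after 30 min at room temperature to gauge cytotoxicity.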

[4] = qHTS assay for small molecules that induce genotoxicity in human embryonic kidney cells expressing luciferase-tagged ATAD5 - cell viability (AID 651634; calls by dose curve; also: nearly all actives have a fitted effect of over 25% in size; also: potency is read from the fitted curve at half-maximal effect)
Outline: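 Fluorescence from CellTiter-Fluor, reporting protease activity within live cells, served as the viability read-out. HEK293T cells carrying luciferase-tagged ATAD5 had been treated with compound for 15.5 hr at 37C.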

[5] = qHTS assay for small molecule disruptors of the mitochondrial membrane potential - cell viability (AID 720634; calls by dose curve;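 also: human HepG2 liver cancer cells; series mostly up to about 83 µM; nearly all actives have a fitted effect of over 20% in size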)
Outline: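 Cells: HepG2, 2,000/well, attached overnight. Compound 1 hr, 37 C/5% CO2. +m-MPI dye, +CellTiter-Glo 30 min RT. Readout: luminescence (ATP).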

[6] = qHTS assay to test for compound auto fluorescence at 590 nm (red) in HepG2 cells (AID 720674)
Outline: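 Rose Bengal sodium served as the red fluorophore standard. HepG2 monolayers (overnight attachment, MEM with 10% FBS) were exposed to test compounds for 1 hr at 37 C and read at Ex 540/Em 590 nm.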

[7] = qHTS assay to test for compound auto fluorescence at 535 nm (green) in HepG2 cells (AID 720675)
[8] = qHTS assay to test for compound auto fluorescence at 460 nm (blue) in HEK293 cells (AID 720678)
Outline: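 HEK293, 2,000 cells/well, 10% dialyzed FBS; attach 4-5 hr 37C; pin compound or DMSO; o/n 37C/5% CO2; fluorescence 405/460 nm; triamterene-equivalent units.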

[9] = qHTS assay to test for compound auto fluorescence at 590 nm (red) in HEK293 cells (AID 720679)
Outline: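 Intensity at 540nm excitation and 590nm emission is reported as Rose Bengal sodium-equivalent autofluorescence. Measurements followed overnight exposure (37C, 5% CO2) of HEK293 cells, 2,000 per well, to 23 nL compound.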

[10] = qHTS assay for small molecule disruptors of the mitochondrial membrane potential (AID 720635); also: potency is read from the fitted curve at half-maximal effect
Outline: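 HepG2 cells (2,000/well) attached overnight at 37C, then took compound for 1 hr at 37C, 5% CO2. Mito-MPS dye was added for 30 min; fluorescence was read at 490/535 nm (monomers) and 540/590 nm (aggregates).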

Row | SMILES | Potency [1] | Potency [2] | Potency [3] | Potency [4] | Potency [5] | outcome [6] | outcome [7] | Potency [8] | outcome [9] | Potency [10]
1 | O=C(c1ccc(Cl)cc1)c1ccc(Cl)cc1 | inactive | inactive | inactive | inactive | inactive | inactive | inactive | inactive | inactive | –
2 | Cc1cc(SC2=C(O)C[C@@](CCc3ccc(N)cc3)(C(C)C)OC2=O)c(C(C)(C)C)cc1CO | inactive | inactive | inactive | inactive | inactive | inactive | inactive | inactive | inactive | –
3 | CCOc1ccc(NC(C)=O)cc1N | inactive | inactive | inactive | inactive | inactive | inactive | inactive | inactive | inactive | –
4 | O=C(O)c1cccc(C(=O)O)c1C(=O)O | inactive | inactive | inactive | inactive | inactive | inactive | inactive | inactive | inactive | –
5 | O=C(O)c1ccncc1 | inactive | inactive | inactive | inactive | inactive | inactive | inactive | inactive | inactive | –
6 | COc1cc(CNC(=O)CCCC/C=C/C(C)C)ccc1O | inactive | inactive | inactive | inactive | inactive | inactive | inactive | inactive | inactive | –
7 | O=C1c2ccccc2C(=O)C1c1ccc2cc(S(=O)(=O)O)cc(S(=O)(=O)O)c2n1 | inactive | inactive | inactive | 52.5 µM (active) | inactive | inactive | inactive | inactive | inactive | –
8 | CCC(C)CCCC(C)(C)O (configuration not stated) | inactive | inactive | inactive | inactive | inactive | inactive | inactive | inactive | inactive | –
9 | Cc1cc(C)c(C)c(O)c1 | inactive | inactive | inactive | inactive | inactive | inactive | inactive | inactive | inactive | –
10 | CC(C)C/C=C(\C=O)c1ccccc1 | inactive | inactive | inactive | inactive | inactive | inactive | inactive | inactive | inactive | –
11 | OCC(O)c1ccccc1 (configuration not stated) | inactive | inactive | inactive | inactive | inactive | inactive | inactive | inactive | inactive | –
12 | Cc1nc(C)c(C)nc1C | inactive | inactive | inactive | inactive | inactive | inactive | inactive | inactive | inactive | –
13 | C/C=C1\[C@H]2C=C(C)C[C@]1(N)c1ccc(=O)[nH]c1C2 | inactive | inactive | inactive | inactive | inactive | inactive | inactive | inactive | inactive | –
14 | CCCCCCC/C=C/C=O | inactive | inactive | inactive | inactive | inactive | inactive | inactive | inactive | inactive | –
15 | COC(=O)/C=C/C(C)=C\C=C\C(C)=C\C=C\C=C(C)\C=C\C=C(C)\C=C\C(=O)O | inactive | inactive | inactive | inactive | inactive | inactive | inactive | inactive | inactive | –
16 | O=C(Nc1ccc2c(c1)Cc1ccccc1-2)C(F)(F)F | inactive | inactive | – | inactive | – | inactive | inactive | inactive | inactive | 17.2 µM (active)
17 | Oc1ccc(CCNCCCCCCNCCc2ccccc2)cc1O | inactive | inactive | inactive | inactive | inactive | inactive | inactive | inactive | inactive | –
18 | C[C@]12CCC(=O)C=C1[C@@H]1C[C@@H]1[C@H]1[C@@H]3[C@@H]4C[C@@H]4[C@@]4(CCC(=O)O4)[C@@]3(C)CC[C@@H]12 | inactive | inactive | – | inactive | – | inactive | inactive | inactive | inactive | –
19 | c1ccc(CCNc2nc(-c3ccccc3)cs2)cc1 | inactive | 3.35 µM (active) | inactive | inactive | – | inactive | inactive | inactive | inactive | 10.6 µM (active)
20 | C=CC(O)CCCCC (configuration not stated) | inactive | inactive | inactive | inactive | – | inactive | inactive | inactive | inactive | –
21 | CCCCCCCCCCCCN1CCOCC1 | inactive | inactive | inactive | inactive | inactive | inactive | inactive | inactive | inactive | –
22 | O=S(=O)(O)c1cc(Cl)c(Cl)cc1Cl | inactive | inactive | inactive | inactive | inactive | inactive | inactive | inactive | inactive | –
23 | CCCCCCCCCCCCSC#N | inactive | inactive | inactive | inactive | inactive | inactive | inactive | inactive | inactive | –
24 | O=C(O)c1ccc2cc(O)ccc2c1 | inactive | inactive | inactive | inactive | inactive | inactive | inactive | inactive | inactive | –
